Source: PubChem BioAssay (Tox21)
Inconclusive results are not listed. A call without a number means that no potency is given here. Active and inactive are the calls of the source. Unless noted, calls come from the whole dose curve; as a rule, active = well fitted curve in the direction sought with a large enough effect in the repeat runs; inconclusive = weak or mixed curves; inactive = no such curve, though single readings can be large; an effect the other way counts as inactive or inconclusive.

How the values were obtained:
[1] = qHTS assay to identify small molecule antagonists of the glucocorticoid receptor (GR) signaling pathway - cell viability counter screen (AID 720693); note: nearly all actives have a fitted effect of over 55% in size
[2] = qHTS assay for identifying genotoxic compounds that show differential cytotoxicity against isogenic chicken DT40 cell lines with known DNA damage response pathways - wild type cell line (AID 743012); note: nearly all actives have a fitted effect of over 60% in size; note: potency is the fitted concentration of half-maximal effect
Method in brief: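 300 wt DT40 cells/well; cpd (DMSO) pintool-transferred after ~0.5 h at 37 C/5% CO2; 40 h incubation; CellTiter-Glo added, 30 min RT; luminescence read.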

[3] = qHTS assay for identifying genotoxic compounds that show differential cytotoxicity against isogenic chicken DT40 cell lines with known DNA damage response pathways - Rev3 mutant cell line (AID 743014); note: nearly all actives have a fitted effect of over 55% in size; note: potency is the fitted concentration of half-maximal effect
[4] = qHTS assay for identifying genotoxic compounds that show differential cytotoxicity against isogenic chicken DT40 cell lines with known DNA damage response pathways - Rad54/Ku70 mutant cell line (AID 743015); note: nearly all actives have a fitted effect of over 60% in size; note: potency is the fitted concentration of half-maximal effect
[5] = qHTS assay to identify small molecule antagonists of the androgen receptor (AR) signaling pathway using the MDA cell line - cell viability counter screen (AID 743041; note: nearly all actives have a fitted effect of over 45% in size; note: potency is the fitted concentration of half-maximal effect)
Method in brief: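 Viability read by CellTiter-Fluor fluorescence in the same wells as the antagonist screen, added after 15.5 h of a 16 h, 37C exposure. Human breast carcinoma MDA-kb2 AR-luc cells, compounds co-dosed with agonist R1881.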

[6] = qHTS assay to identify small molecule antagonists of the thyroid receptor (TR) signaling pathway - cell viability counter screen (AID 743064); note: nearly all actives have a fitted effect of over 50% in size; note: potency is the fitted concentration of half-maximal effect
Method in brief: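 Same-well viability check: GH3.TRE-Luc cells stimulated with 1 nM T3 alongside test compound for 23.5 h, followed by CellTiter-Fluor fluorescence.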

[7] = qHTS assay to identify small molecule antagonists of the thyroid receptor (TR) signaling pathway (AID 743065); note: nearly all actives have a fitted effect of over 55% in size; note: potency is the fitted concentration of half-maximal effect
Method in brief: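 Antagonism measured as loss of luciferase signal in GH3 cells stably carrying a TRE-luciferase reporter, co-treated with compound and T3 (1 nM final) for 23.5 h at 37 C. Viability was read in the same well by CellTiter-Fluor.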

[8] = test system: thyroid hormone receptor (rat, GH3 cells); assay: qHTS assay to identify small molecule agonists of the thyroid receptor (TR) signaling pathway (AID 743066; calls by dose curve; note: potency is the fitted concentration of half-maximal effect)
[9] = target: Estrogen receptor (Homo sapiens) (UniProt P03372); assay: qHTS assay to identify small molecule antagonists of the estrogen receptor alpha (ER-alpha) signaling pathway (AID 743069; active = well fitted curve in the direction sought with a large enough effect in the signal ratio in the repeat runs, not every such curve was filed as active; the % refers to the signal ratio)
Sequence of Estrogen receptor (Homo sapiens) (P03372 whole entry, looked up): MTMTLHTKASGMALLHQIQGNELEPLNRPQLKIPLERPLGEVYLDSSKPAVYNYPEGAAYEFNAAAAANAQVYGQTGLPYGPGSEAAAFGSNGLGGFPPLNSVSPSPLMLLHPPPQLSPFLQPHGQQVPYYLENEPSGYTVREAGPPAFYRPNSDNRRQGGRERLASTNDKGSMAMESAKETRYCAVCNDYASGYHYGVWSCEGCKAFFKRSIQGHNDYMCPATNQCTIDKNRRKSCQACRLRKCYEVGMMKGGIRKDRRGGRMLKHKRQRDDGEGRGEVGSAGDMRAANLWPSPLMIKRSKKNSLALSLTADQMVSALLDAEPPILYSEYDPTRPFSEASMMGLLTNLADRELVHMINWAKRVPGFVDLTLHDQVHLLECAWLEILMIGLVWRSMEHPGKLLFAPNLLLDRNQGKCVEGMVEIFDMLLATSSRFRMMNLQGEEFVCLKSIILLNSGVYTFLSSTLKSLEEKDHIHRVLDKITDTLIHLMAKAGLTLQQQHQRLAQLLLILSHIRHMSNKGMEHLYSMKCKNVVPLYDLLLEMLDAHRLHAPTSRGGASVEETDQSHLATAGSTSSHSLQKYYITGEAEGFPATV
Method in brief: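 Antagonist mode: compounds in DMSO were co-added with 17beta-estradiol to ER-alpha-bla HEK293 cells (2% charcoal-stripped serum) and left 18 h at 37C. Reporter inhibition was measured as FRET fluorescence after 2 h LiveBLAzer substrate at room temperature.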

[10] = qHTS assay to identify small molecule antagonists of the estrogen receptor alpha (ER-alpha) signaling pathway - cell viability counter screen (AID 743074; calls by dose curve;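 note: HEK293 cells carrying ER-alpha-UAS-bla reporter stimulated with 17beta-estradiol; nearly all actives have a fitted effect of over 45% in size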)
[11] = target: Estrogen receptor (Homo sapiens) (UniProt P03372); assay: qHTS assay to identify small molecule agonists of the estrogen receptor alpha (ER-alpha) signaling pathway (AID 743075; calls by dose curve;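 note: HEK293 GripTite cells with ER-alpha and UAS-driven beta-lactamase reporter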)
[12] = target: Estrogen receptor (Homo sapiens) (UniProt P03372); assay: qHTS assay to identify small molecule agonists of the estrogen receptor alpha (ER-alpha) signaling pathway using the BG1 cell line (AID 743079); details: BG1Luc4E2 cells, ERE-luciferase agonist, 22 h; activation: at 70.3 µM (top of the series); note: nearly all actives have a fitted effect of over 20% in size; note: potency is the fitted concentration of half-maximal effect
[13] = qHTS assay to identify small molecule antagonists of the estrogen receptor alpha (ER-alpha) signaling pathway using the BG1 cell line - cell viability counter screen (AID 743081);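 note: compound given together with 17beta-estradiol as the ER stimulus; nearly all actives have a fitted effect of over 45% in size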; note: potency is the fitted concentration of half-maximal effect
Aromatase (Homo sapiens) = Aromatase (Homo sapiens) (UniProt P11511); assay: qHTS assay to identify aromatase inhibitors (AID 743083); note: nearly all actives have a fitted effect of over 55% in size; note: potency is the fitted concentration of half-maximal effect
Sequence of Aromatase (Homo sapiens) (P11511 whole entry, looked up): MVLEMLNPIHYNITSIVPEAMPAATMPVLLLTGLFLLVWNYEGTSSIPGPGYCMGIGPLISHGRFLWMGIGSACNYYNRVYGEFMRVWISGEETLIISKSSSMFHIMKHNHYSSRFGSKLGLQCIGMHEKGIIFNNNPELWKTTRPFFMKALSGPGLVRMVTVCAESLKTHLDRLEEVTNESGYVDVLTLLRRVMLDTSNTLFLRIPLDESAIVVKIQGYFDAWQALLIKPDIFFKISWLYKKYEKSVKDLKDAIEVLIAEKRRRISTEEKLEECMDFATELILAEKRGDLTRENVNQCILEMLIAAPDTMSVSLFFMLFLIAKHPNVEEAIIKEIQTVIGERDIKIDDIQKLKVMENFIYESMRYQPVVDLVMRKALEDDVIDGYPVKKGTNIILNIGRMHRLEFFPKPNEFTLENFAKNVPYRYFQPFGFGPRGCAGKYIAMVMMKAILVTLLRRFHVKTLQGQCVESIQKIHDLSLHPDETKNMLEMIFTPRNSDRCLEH

[14] = target: Androgen receptor (Homo sapiens) (UniProt P10275); assay: qHTS assay to identify small molecule antagonists of the androgen receptor (AR) signaling pathway (AID 743035; active = well fitted inhibition curve with a large enough effect in the signal ratio in the repeat runs, not every such curve was filed as active; the % refers to the signal ratio)
Sequence of Androgen receptor (Homo sapiens) (P10275 whole entry, looked up): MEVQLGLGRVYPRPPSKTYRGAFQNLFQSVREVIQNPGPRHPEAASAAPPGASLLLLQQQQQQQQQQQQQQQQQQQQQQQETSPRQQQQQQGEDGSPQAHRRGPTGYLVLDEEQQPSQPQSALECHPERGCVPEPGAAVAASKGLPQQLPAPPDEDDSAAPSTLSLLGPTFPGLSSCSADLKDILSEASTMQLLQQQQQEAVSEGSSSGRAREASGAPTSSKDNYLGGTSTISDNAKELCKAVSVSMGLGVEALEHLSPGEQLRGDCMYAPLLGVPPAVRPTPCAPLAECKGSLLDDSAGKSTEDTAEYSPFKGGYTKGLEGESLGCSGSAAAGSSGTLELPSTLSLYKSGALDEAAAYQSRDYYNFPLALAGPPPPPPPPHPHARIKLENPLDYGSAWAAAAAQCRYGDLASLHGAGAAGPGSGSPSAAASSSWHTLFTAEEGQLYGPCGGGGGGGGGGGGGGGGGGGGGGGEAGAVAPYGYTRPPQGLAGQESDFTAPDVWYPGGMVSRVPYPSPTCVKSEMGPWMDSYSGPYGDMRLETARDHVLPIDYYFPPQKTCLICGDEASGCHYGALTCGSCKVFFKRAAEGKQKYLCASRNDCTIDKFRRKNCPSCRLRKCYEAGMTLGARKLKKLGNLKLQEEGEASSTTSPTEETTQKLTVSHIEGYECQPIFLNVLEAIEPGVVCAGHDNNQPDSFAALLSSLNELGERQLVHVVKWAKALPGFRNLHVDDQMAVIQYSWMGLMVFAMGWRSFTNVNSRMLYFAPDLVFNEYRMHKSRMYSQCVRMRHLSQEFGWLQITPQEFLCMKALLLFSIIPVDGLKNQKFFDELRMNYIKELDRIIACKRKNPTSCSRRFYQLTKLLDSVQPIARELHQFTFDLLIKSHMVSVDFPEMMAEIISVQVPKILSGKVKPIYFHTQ
Method in brief: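 In this cell-based reporter screen, compounds were tested in concentration series against R1881-activated HEK293 cells expressing beta-lactamase under UAS control; after 16 h at 37C, FRET substrate was added and fluorescence read 2 h later.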

[15] = target: Androgen receptor (Homo sapiens) (UniProt P10275); assay: qHTS assay to identify small molecule agonists of the androgen receptor (AR) signaling pathway (AID 743036; active = well fitted activation curve with a large enough effect in the signal ratio in the repeat runs, with a control signal flat, not every such curve was filed as active; the % refers to the signal ratio)
Method in brief: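 Agonist activity was scored by beta-lactamase reporter fluorescence in stably transfected HEK293 cells exposed to compounds for 16 h at 37C and 5% CO2. Substrate loading took 2 h at room temperature.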

[16] = target: Androgen receptor (Homo sapiens) (UniProt P10275); assay: qHTS assay to identify small molecule agonists of the androgen receptor (AR) signaling pathway using the MDA cell line (AID 743040; note: nearly all actives have a fitted effect of over 20% in size)
Method in brief: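 Luciferase agonist assay: 16 h compound exposure at 37C without CO2 in MDA-kb2 AR-luc cells, whose MMTV promoter responds to both AR and GR. Luminescence measured after 30 min room-temperature incubation with ONE-Glo.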

[17] = target: Androgen receptor (Homo sapiens) (UniProt P10275); assay: qHTS assay to identify small molecule antagonists of the androgen receptor (AR) signaling pathway using the MDA cell line (AID 743042)
Method in brief: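 Antagonist mode: compounds plus R1881 agonist added to MDA-kb2 AR-luc cells, incubated 16 h at 37C. Luciferase reporter luminescence quantified, with multiplexed CellTiter-Fluor readout for cell viability.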

[18] = qHTS assay to identify small molecule antagonists of the estrogen receptor alpha (ER-alpha) signaling pathway using the BG1 cell line (AID 743080; calls by dose curve;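 note: BG1 cells stimulated with 17beta-estradiol alongside compound; nearly all actives have a fitted effect of over 25% in size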)
Method in brief: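 Readout is ONE-Glo luminescence, taken 30 min at room temperature after reagent addition, preceded by a CellTiter-Fluor viability read; BG1-Luc-4E2 cells had received compound and 17beta-estradiol for 21.5 h at 37 C.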

Row | Structure (SMILES) | Potency [1] | Potency [2] | Potency [3] | Potency [4] | Potency [5] | Potency [6] | Potency [7] | Potency [8] | Potency [9] | Potency [10] | Potency [11] | Potency [12] | Potency [13] | Potency (Aromatase (Homo sapiens)) | Potency [14] | Potency [15] | Potency [16] | Potency [17] | Potency [18]
1 | CC1CCC(NC(=O)N(CCCl)N=O)CC1 (stereo unspecified) | inactive | inactive | inactive | inactive | inactive | inactive | inactive | inactive | inactive | inactive | inactive | 26.6 µM (active) | inactive | inactive |  |  |  |  | 
2 | CN(C)c1ccc(C(=C2C=CC(=[N+](C)C)C=C2)c2c(O)c(S(=O)(=O)[O-])cc3cc(S(=O)(=O)O)ccc23)cc1 | inactive | 11.9 µM (active) | 10.6 µM (active) | 13.3 µM (active) |  | 29.8 µM (active) | 11.9 µM (active) | inactive | inactive |  | inactive |  | 23.7 µM (active) | 26.6 µM (active) | inactive | inactive | inactive | 11.9 µM (active) | 
3 | NCc1ccccc1CC(=O)N[C@@H]1C(=O)N2C(C(=O)O)=C(CSc3nnnn3CC(=O)O)CS[C@H]12 | inactive | inactive | inactive | inactive | inactive | inactive | inactive | inactive | inactive | inactive | inactive | inactive | inactive | inactive |  |  |  |  | inactive
4 | C=C(NC(=O)C(=C)NC(=O)c1csc(C2=N[C@@H]3c4csc(n4)[C@H]4NC(=O)c5csc(n5)[C@H]([C@](C)(O)[C@@H](C)O)NC(=O)[C@H]5CSC(=N5)C(=CC)NC(=O)C([C@@H](C)O)NC(=O)c5csc(n5)[C@]3(CC2)NC(=O)[C@H](C)NC(=O)C(=C)NC(=O)[C@H](C)NC(=O)C([C@@H](C)CC)NC2C=Cc3c([C@H](C)O)cc(nc3C2O)C(=O)O[C@@H]4C)n1)C(N)=O (stereo partly specified) | inactive | 2.54 µM (active) | 3.2 µM (active) | 4.03 µM (active) |  | 8.04 µM (active) | 12.7 µM (active) | 5.69 µM (active) |  | inactive |  | inactive |  | inactive |  |  | inactive |  | inactive
5 | COc1ccc(C2NC(=S)N3C(c4ccc(OC)c(OC)c4)NC(=S)N23)cc1OC (stereo unspecified) | inactive | 0.0067 µM (active) | 0.0106 µM (active) | 0.0106 µM (active) | 0.15 µM (active) | 0.188 µM (active) | 0.0841 µM (active) |  |  | inactive | inactive | inactive | inactive | 0.168 µM (active) |  |  | inactive | 0.075 µM (active) | 
6 | COc1c(O[C@@H]2O[C@H](CO)[C@@H](O)[C@H](O)[C@H]2O)cc2c(c1OC)-c1ccc(SC)c(=O)cc1[C@@H](NC(C)=O)CC2 | inactive | inactive | inactive | inactive | inactive | inactive | inactive | inactive |  | inactive |  |  | inactive | inactive |  |  |  |  | 
